PAFAH1B3 FP inh: inhibitors of human PAFAH1B3 | hit rate 0.28% among 340,000 | recombinant PAFAH1B3, FP-rhodamine probe, fluorescence polarization | inhibition, % at 3.39 µM | Q15102 | AID 492972;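 active = inhibition above the screen-wide average of all tested compounds plus 3 SD, cut at about 25% in these data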;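 also: 0% = enzyme with DMSO only and 100% = wells lacking PAFAH1B3 protein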
Target sequence (Q15102 whole entry, looked up): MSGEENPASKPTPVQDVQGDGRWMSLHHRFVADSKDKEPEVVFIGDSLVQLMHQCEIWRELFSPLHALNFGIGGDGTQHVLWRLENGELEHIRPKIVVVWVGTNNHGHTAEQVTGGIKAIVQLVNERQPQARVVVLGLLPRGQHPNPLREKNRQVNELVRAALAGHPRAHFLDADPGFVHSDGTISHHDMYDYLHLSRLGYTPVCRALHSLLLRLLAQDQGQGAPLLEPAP
PAFAH2 inh: inhibitors of human PAFAH2; recombinant PAFAH2, FP-rhodamine activity probe, fluorescence polarization; hit rate 0.99% among 340,000; inhibition, % at 3.39 µM; AID 492956;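 active = inhibition above the mean over all tested compounds plus 3 SD, cut at about 30% in these data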;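 also: inhibitors block probe labeling of enzyme so polarization drops; 0% = enzyme with DMSO and 100% = wells lacking PAFAH2 protein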
pPAFAH inh: pPAFAH (human) enzyme inhibition; inhibition, % at 3.39 µM; recombinant pPAFAH, FP-rhodamine probe fluorescence polarization; hit rate 1.5% among 330,000; AID 463082; Q13093;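 active = inhibition above the mean inhibition across the screen plus 3 SD, cut at about 25% in these data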;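 also: inhibitors block binding of the rhodamine activity-based probe so polarization drops; 0% = enzyme with DMSO and 100% = wells lacking pPAFAH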
PAFAH1B2 inh: blocks human PAF acetylhydrolase 1b catalytic subunit 2; hit rate 1.2% among 340,000; recombinant PAFAH1B2, FP-rhodamine activity probe, fluorescence polarization; AID 492953; inhibition, % at 3.39 µM;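 active = inhibition above the mean of all tested compounds plus 3 SD, cut at about 24% in these data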;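 also: 0% = enzyme with DMSO and 100% = wells lacking PAFAH1B2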
Target sequence (P68402 whole entry, looked up): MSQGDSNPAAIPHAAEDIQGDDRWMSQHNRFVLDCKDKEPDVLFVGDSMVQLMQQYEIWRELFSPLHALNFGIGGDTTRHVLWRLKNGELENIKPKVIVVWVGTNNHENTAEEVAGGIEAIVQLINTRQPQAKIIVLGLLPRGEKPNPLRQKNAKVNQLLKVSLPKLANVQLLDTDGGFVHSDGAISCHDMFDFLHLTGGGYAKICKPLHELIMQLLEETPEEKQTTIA
PME-1 primary: blocks human protein phosphatase methylesterase 1; Q9Y570; hit rate 0.53% among 320,000; inhibition, % at 5.9 µM; recombinant PME-1, FP-Rh probe fluorescence polarization;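 active = inhibition above the campaign mean of all compounds plus 3 SD, cut at about 26% in these data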;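 also: competitive labeling of PME-1 active site by serine hydrolase directed probe; 0% = PME-1 with DMSO and 100% = wells lacking PME-1 enzyme; inhibitors block probe labeling so polarization falls and inhibition rises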
Fam108B counter: blocks mouse Fam108B hydrolase in RBBP9 counter-screen; recombinant Fam108B, FP-Rh probe fluorescence polarization; inhibition, % at 9.51 µM; hit rate 0.33% among 300,000; AID 1947;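 active = inhibition above the screen mean inhibition plus 3 SD, computed separately per campaign, cut at about 18% in these data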;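 also: inhibitors lower polarization as less probe binds the enzyme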
* = called active by the depositor; nt = no result shown. In the library only some 2.9% were active in any assay of this set; here they are far more common.

SMILES	PAFAH1B3 FP inh	PAFAH2 inh	pPAFAH inh	PAFAH1B2 inh	PME-1 primary	Fam108B counter
CCc1ccccc1NC(=O)CSc1ccsc1[N+](=O)[O-]	2	7	25*	1	2	8
O=C(/C=C/c1ccc(F)cc1)c1cc(Br)ccc1O	5	-4	3	5	-4	-6
N#Cc1cccc(NC(=O)CSc2n[nH]c(=O)[nH]c2=O)c1	-3	1	2	6	2	-3
CC(C)c1ccc2c(c1)C1(NN=C(c3ccccc3)S1)C(=O)N2 (stereo not given)	12	6	6	8	33*	7
NC(=O)C1CC(=O)N(c2ccc(OCc3ccc(Cl)cc3)cc2)C1 (stereo not given)	4	-6	9	28*	7	0
O=C(CCN1C(=O)/C(=C/c2ccccc2F)SC1=S)N[C@@H](CO)Cc1ccccc1	1	3	-2	38*	0	-1
CC(=O)C(=Nc1ccc(Cl)cc1Cl)NNc1cccc(Cl)c1	1	-7	25*	-1	12	9
N#Cc1c(Cl)nc(N/N=C/c2ccccc2)c(Cl)c1Cl	1	0	29*	0	6	5
CC1CN(S(=O)(=O)c2cccc(C(=O)OCC(=O)Nc3ccc4c(c3)OCO4)c2)CC(C)O1 (stereo not given)	1	67*	11	0	-2	6
COc1cccc(C(=O)/C(C#N)=N/Nc2cccc(-c3ccnc(C)n3)c2)c1	6	4	32*	4	2	8
CN1C[C@@H]2[C@@H]3C(=O)N(Cc4ccccc4)C(=O)[C@@H]3[C@](Cc3ccccc3)(C1=O)N2C(=O)c1ccc(C(C)(C)C)cc1	7	11	nt	6	nt	nt
O=C(COC(=O)CNC(=O)c1ccc(Cl)cc1Cl)Nc1cccc(S(=O)(=O)N2CCCC2)c1	4	4	30*	1	6	0
Cc1ccc(-c2csc(N)n2)cc1	3	12	nt	70*	nt	nt
COc1ccc(C(=S)N2CCOCC2)cc1OS(=O)(=O)c1ccc(Br)cc1	9	3	0	34*	2	-1
O=C(COC(=O)CNC(=O)c1ccccc1F)Nc1cccc(S(=O)(=O)N2CCCCCC2)c1	5	9	5	-2	3	-2
c1ccc(CCNCCCOc2cccc3ccccc23)cc1	3	-1	-7	2	-5	-2
CN(C(=O)CSc1nncn1C)C1CCCN(Cc2ccccc2F)C1 (stereo not given)	-9	1	0	1	-4	-2
Cc1ncc(NS(=O)(=O)c2ccc(N)cc2)nc1C	2	-2	nt	0	nt	nt
Cc1sc(NC(=O)C2CCCCC2C(=O)O)c(C(N)=O)c1-c1ccc(C(C)(C)C)cc1 (stereo not given)	-3	7	-7	26*	-7	0
O=C(COC(=O)c1ccc(O)cc1)NC(=O)NCc1ccccc1	8	11	4	5	-1	nt
O=C(O)/C=C\c1cc2c(cc1[N+](=O)[O-])OCO2	3	1	1	-1	-2	4
CC(C)CNC(=O)CSc1ccc(Cl)cc1	-2	2	3	26*	-6	3
COc1ccc([C@H]2[C@H](C(=O)C(C)(C)C)N3N=Cc4ccccc4C3[C@]23N=C(c2ccccc2)OC3=O)cc1 (stereo not given in full)	4	0	-3	4	-3	-5
NC(=O)C1CCCN(S(=O)(=O)c2ccc3ccccc3c2)C1 (stereo not given)	4	1	-4	3	8	0
COc1ccc(C/C(=N\OC(C)=O)c2ccc(OC)cc2)cc1	1	2	2	30*	-3	1
SMILES	PAFAH1B3 FP inh	PAFAH2 inh	pPAFAH inh	PAFAH1B2 inh	PME-1 primary	Fam108B counter
C=CC(=O)Nc1cccc(Oc2cc(Cl)nc3[nH]ccc23)c1	-5	-13	-3	2	nt	nt
CCOC(=O)c1c(N)sc2c1CCC1C(=O)N(C3CCCCC3)C(=O)C21 (stereo not given)	2	11	34*	4	6	0
CC(C(=O)NCCS(=O)(=O)c1ccc(Br)cc1)S(=O)(=O)c1ccc(Cl)cc1 (stereo not given)	4	3	5	18	11	-2
COc1cccc(N/N=C/c2cccc(Br)c2O)c1	6	29	8	7	2	9
CCOC(=O)CCCNC(=O)CCNC(=O)c1ccc(OCC(C)C)cc1	3	1	12	-2	-1	0
Cc1ccc(-c2nc(CSCC(=O)N3CCOCC3)c(C)o2)cc1	6	-1	4	3	3	-1
COc1cc(CNc2ccc(N3CCN(C(C)=O)CC3)cc2)ccc1OCc1ccc(F)cc1	9	2	31*	9	4	-1
COc1ccccc1CNC(=O)COC(=O)c1ccc(C)c(S(=O)(=O)N2CCCCC2)c1	10	42*	27*	5	16	2
C[C@H](O)[C@@H]1C(=O)N2CCc3ccc(-c4ccccc4)cc3[C@@H]2C[C@@H]1N(C)C(=O)Nc1cc(Cl)cc(Cl)c1	-18	-32	nt	-16	nt	nt
O=Cc1cn(CCC(=O)O)nc1-c1cccc(Br)c1	9	2	6	2	5	-2
O=C(NC1CC1)C1CCN(S(=O)(=O)c2cc(Cl)ccc2Cl)CC1	12	8	3	4	1	3
COc1ccccc1-c1n[nH]c(=S)n1-c1ccccc1	-1	7	3	25*	3	12
CCCN1CCN(C(=O)c2ccc3nc(CC)c(CC)nc3c2)CC1	2	-1	4	0	-8	-1
CCC(C)c1ccc(C2C3=C(Nc4nc(N)[nH]c(=O)c42)c2ccccc2C3=O)cc1 (stereo not given)	-1	-2	25*	-2	1	2
CCC(=O)NC(c1cc(Cl)c2cccnc2c1O)C(C)C (stereo not given)	4	0	4	4	6	nt
CCOC(=O)c1sc2cc([N+](=O)[O-])cc(SCC(=O)OC)c2c1N	5	4	25*	-2	8	7
Cc1nc2ccccc2n1CCOc1ccc(F)cc1	5	0	nt	-2	nt	nt
Cc1ccc(NS(=O)(=O)c2cccc(C(=O)Nc3c(C)n(C)n(-c4ccccc4)c3=O)c2)cc1	nt	nt	25*	nt	-6	-1
COc1ccc2[nH]c3c(c2c1)CCN1C(=O)C(CC(=O)NC(C)(C)C)C[C@H](C(=O)N2CCCCC2)[C@@]31CCc1ccccc1 (stereo not given in full)	5	-3	3	2	nt	nt
